From PubChem BioAssay
Most compounds without a hit are left out; they make up all but 3% or so of the library.
p53null 39C kill: p53 null cell cytotoxicity, nonpermissive temperature | H1299 p53-null (neo) cells, 39C, ATPlite viability, 24 h | Potency, µM (titrated, usually from 46.1 µM), actives largely listed as cytotoxic | 55,000 compounds, 0.97% hits; note: nearly all actives have a fitted effect of over 50% in size
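Temperature-shift cytotoxicity format: compound titrations on p53-null or A138V-expressing H1299 cells held 24 hr at 39C, cell ATP then measured, AC50 from Hill model.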
S16 F2sN tox: cytotoxicity in S16 Pmp22-F2sN Schwann cells | S16 Pmp22-F2sN Schwann cells viability, CellTiter-Glo, 24 h | Potency, µM (highest dose often 57.5 µM), actives largely listed as cytotoxic | 43,000 compounds, 0.48% hits; note: nearly all actives have a fitted effect of over 65% in size
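S16 Pmp22-F2sN Schwann cells (500-1,000/well) in phenol-red-free DMEM with 10% FBS received 23 nL compound by pin tool for 24 h at 37 °C. Viability was then read as CellTiter-Glo luminescence after 15 min at room temperature.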
PMP22 txn prim: modulates PMP22 transcription in S16 Schwann cells; 43,000 compounds, 2% hits; S16 Pmp22-F2sN Schwann cells, FLuc/NLuc coincidence luminescence, 24 h; Potency, µM (titrated, usually from 57.5 µM), hits mostly inhibitors; active = clear falling dose curves in both reporters; inconclusive = both reporters move, but less clearly or upward; inactive = either reporter flat; the % is the NLuc reporter signal
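Transcriptional readout in edited S16(c9) cells: two luciferases reported from the Pmp22 locus, measured in turn after 24 h compound incubation.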
OvCa metastasis: blocks SKOV3ip1 adhesion and invasion in omental model; SKOV3ip1-GFP adhesion/invasion on 3D omental model, fluorescence; Potency, µM (top dose mostly 45.8 µM), actives largely listed as inhibitors; 46,000 compounds, 0.1% hits; note: nearly all actives have a fitted effect of over 65% in size
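Primary human omental fibroblast/mesothelial 3D culture pre-formed 48 h. SKOV3ip1-GFP cells added with compounds (0.36-46 umol/L), incubated 2 h RT/16 h 37 C, fixed; GFP cells quantified at 488/509 nm.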
p53null 32C kill: p53 null cell cytotoxicity, permissive temperature | H1299-neo p53 null cells, ATP luminescence, 24 h, 32C | Potency, µM (titrated, usually from 46.1 µM), hits mostly cytotoxic | 55,000 compounds, 0.62% hits; note: nearly all actives have a fitted effect of over 55% in size
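We seeded p53-null H1299-neo cells, incubated them overnight at 37C, and added compounds across a range up to 46 uM. After 24 hours at 32C, ATP reagent was applied for 20 min at room temperature and luminescence recorded.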
mTORC1 inh: reduces mTORC1 signaling in Tsc2 and p53 null MEF cells; Tsc2-/- p53-/- MEF, phospho-rpS6 immunofluorescence/PI, 24 h; Potency, µM (highest dose often 38.3 µM), hits mostly inhibitors; 44,000 compounds, 0.78% hits; note: nearly all actives have a fitted effect of over 50% in size
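Tsc2-/-, p53-/- MEFs (empty-vector stable line) in DMEM + 10% FBS were treated with compounds 24 h at 37 degree Celsius, fixed, and immunostained for phospho-rpS6 (Alexa-488) with propidium iodide counterstain. Laser-scanning cytometry gave % positive cells, normalized against 7.5 nM rapamycin and DMSO.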
NLuc sat counter: inhibits NanoLuc at saturating substrate, PMP22 counter-screen; shares compounds with PMP22 txn prim; Secreted NLuc enzyme (filtered S16 cell medium), Nano-Glo luminescence; Potency, µM (series often up to 57.5 µM), actives largely listed as inhibitors; 690 compounds, 4% hits; AID 1508638
NLuc Km ctr: NanoLuc inhibition at Km substrate, PMP22 artifact check | 690 compounds, 5% hits | shares compounds with PMP22 txn prim | Potency, µM (titrated, usually from 57.5 µM), most hits filed as inhibitors | secreted NLuc enzyme, coelenterazine luminescence, Km conditions
FLuc counter: firefly luciferase enzyme inhibition artifact for PMP22 screen; shares compounds with PMP22 txn prim; purified P. pyralis FLuc, luminescence, 10 min; Potency, µM (top dose mostly 57.5 µM), actives largely listed as inhibitors; 690 tested, under 10 active
Target sequence (P08659 whole entry, looked up): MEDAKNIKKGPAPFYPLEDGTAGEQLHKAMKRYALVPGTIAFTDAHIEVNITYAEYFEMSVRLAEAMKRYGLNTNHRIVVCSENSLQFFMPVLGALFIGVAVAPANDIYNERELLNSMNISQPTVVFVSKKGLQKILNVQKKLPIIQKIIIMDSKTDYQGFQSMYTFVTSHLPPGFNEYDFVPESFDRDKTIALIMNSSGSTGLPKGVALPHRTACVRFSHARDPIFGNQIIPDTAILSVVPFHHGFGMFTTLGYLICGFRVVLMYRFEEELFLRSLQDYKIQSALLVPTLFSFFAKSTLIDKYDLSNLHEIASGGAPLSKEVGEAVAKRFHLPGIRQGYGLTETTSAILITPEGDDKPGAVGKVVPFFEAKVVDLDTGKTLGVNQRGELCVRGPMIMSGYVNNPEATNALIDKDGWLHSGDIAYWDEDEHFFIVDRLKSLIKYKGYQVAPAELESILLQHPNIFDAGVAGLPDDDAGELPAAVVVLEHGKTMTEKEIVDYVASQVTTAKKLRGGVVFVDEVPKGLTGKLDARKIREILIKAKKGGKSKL
S16 F2sN tox cnf: confirmation of cytotoxicity in S16 Pmp22-F2sN Schwann cells (luciferase reporters placed in the Pmp22 gene) | S16 Schwann cells viability, CellTiter-Glo ATP luminescence, 24 h | shares compounds with PMP22 txn prim | Potency, µM (titrated, usually from 57.5 µM), actives largely listed as cytotoxic | 690 compounds, 7% hits | AID 1508641
PMP22 txn cnf: confirmation of modulators of PMP22 gene transcription in S16 cells; 690 compounds, 22% hits; Potency, µM (series often up to 57.5 µM), hits mostly inhibitors; S16 Schwann cells Pmp22-F2sN, dual luciferase, 24 h; shares compounds with PMP22 txn prim; active = clear falling dose curves in both reporters; inconclusive = both reporters move, but less clearly or upward; inactive = either reporter flat; the % is the FLuc reporter signal
PMP22 prot conf: confirmation of modulators of rat PMP22 protein expression. shares compounds with PMP22 txn prim. S16 Schwann cells Pmp22-HiBiT, luminescence, 48 h. Potency, µM (series often up to 27.9 µM), usual class: inhibitors. 95 tested, under 10 active. AID 1508647
Target sequence (P25094 whole entry, looked up): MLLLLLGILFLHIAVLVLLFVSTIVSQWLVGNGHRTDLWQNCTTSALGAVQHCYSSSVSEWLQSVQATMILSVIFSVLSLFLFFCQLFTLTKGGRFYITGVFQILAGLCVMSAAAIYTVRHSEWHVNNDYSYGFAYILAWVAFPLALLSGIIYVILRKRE
Numbers stand for hits; . = inactive; ? = inconclusive; / = no result given; [ ] = remark or other dose. Unless noted, calls come from the whole dose curve; as a rule, active = well fitted curve in the direction sought with a large enough effect; inconclusive = small, poorly fitted or top-dose-only effect, or another doubt; inactive = no such curve, though single readings can be large; an effect the other way counts as inactive or inconclusive.

SMILES	p53null 39C kill	S16 F2sN tox	PMP22 txn prim	OvCa metastasis	p53null 32C kill	mTORC1 inh	NLuc sat counter	NLuc Km ctr	FLuc counter	S16 F2sN tox cnf	PMP22 txn cnf	others
COc1ccc(NC(=O)Cn2c(=O)cc(C)c3c(C)nn(C)c32)cc1	.	.	16µM	.	.	.	.	.	.	.	.
CCN(C(=O)c1c(O)c2c(Cl)cccc2n(C)c1=O)c1ccccc1	/	/	/	.	/	/	/	/	/	/	/
Cc1ccc(Cl)cc1NC(=O)Cn1c(=O)cc(C)c2c(C)nn(C)c21	.	.	19µM	.	.	.	.	.	.	.	.
COc1ccc(S(=O)(=O)Nc2cccnc2Nc2ccc(O)cc2)cc1	/	/	/	.	/	/	/	/	/	/	/
CC[C@H]1OC(=O)[C@H](C)[C@@H](O[C@H]2C[C@@](C)(OC)[C@@H](O)[C@H](C)O2)[C@H](C)[C@@H](O[C@@H]2O[C@H](C)C[C@H](N(C)C)[C@@H]2O)[C@](C)(O)C[C@@H](C)CN(C)[C@H](C)[C@@H](O)[C@]1(C)O	/	/	/	.	/	/	/	/	/	/	/
COCc1cc(C)nc2sc(C(=O)Nc3ccc(C(C)=O)cc3)c(N)c12	.	.	?	.	.	.	/	/	/	/	/
Cc1cccc(-c2c3c(=O)n(C)c(=O)n(C)c3c3c(C)nc4ccccc4n23)c1	.	.	13µM	.	.	.	.	.	.	.	.
C[C@H]1O[C@H](O[C@H]2[C@H](O)[C@@H](O)[C@@H](O[C@H]3[C@H](O)[C@@H](O)C(O)O[C@H]3CO)O[C@H]2CO)[C@H](O)[C@@H](O)[C@H]1N[C@H]1C=C(CO)[C@@H](O)[C@H](O)[C@@H]1O (stereo partly specified)	/	/	/	.	/	/	/	/	/	/	/
Cc1cc([C@@H](C)Nc2ccccc2C(=O)O)c2nc(N3CCOCC3)cc(=O)n2c1	/	/	/	.	/	/	/	/	/	/	/
CCOC(=O)C1CCN(c2nc(-c3ccc(Br)cc3)nc3ccccc23)CC1	.	?	15µM	.	.	.	.	.	.	.	.
Cc1ccc(N(CC(C)C)S(=O)(=O)c2nnc(NC(=O)c3ccco3)s2)cc1	.	.	.	.	.	.	/	/	/	/	/
Cc1ccccc1OCC(=O)Nc1ccccc1C(=O)OCc1cc(=O)n2nc(C3CC3)sc2n1	.	.	2.5µM	.	.	.	.	.	.	.	.
Nc1nccc(Oc2ccc(NC(=O)c3c[nH]cc(-c4ccc(F)cc4)c3=O)cc2F)c1Cl	/	/	/	.	/	/	/	/	/	/	/
CCc1ccc(-n2c(SCc3cccc(F)c3)nc3[nH]ncc3c2=O)cc1	.	?	16µM	.	.	.	.	?	.	?	?
Cc1cc(C)cc(NC(=O)c2nnn(Cc3cccc(Br)c3)c2N)c1	.	.	?	.	.	.	/	/	/	/	/
CCOCCCNC(=O)c1ccc(-n2c(-c3ccccc3)cc3c2CCC(C)C3)cc1 (stereo unspecified)	?	.	18µM	.	.	?	.	.	.	.	?	PMP22 prot conf=.
CCC(C)NC(=O)c1cn(CC)c2ccc(S(=O)(=O)N3CCc4ccccc4C3)cc2c1=O (stereo unspecified)	.	.	17µM	.	.	.	.	.	.	.	.
Cc1cc(C)c(S(=O)(=O)NCC(c2ccco2)S(=O)(=O)c2ccccc2)c(C)c1 (stereo unspecified)	.	.	.	.	.	.	/	/	/	/	/
C[C@@H]1CCO[C@H]2Cn3cc(C(=O)NCc4ccc(F)cc4F)c(=O)c(O)c3C(=O)N12	/	/	/	.	/	/	/	/	/	/	/
Fc1ccc(Nc2c3c(nc4ccccc24)CCC3)cc1	?	.	14µM	.	.	.	?	.	.	.	18µM
O=C(c1c2c(nc3ccccc13)C(=O)N(C1CCCCC1)C2)N1CCN(c2ccc(F)cc2)CC1	.	.	10µM	.	.	.	.	.	.	.	.
Cc1c(C(=O)OC2CCCCC2)[nH]c2c1C(=O)CC(c1ccc(F)cc1)C2 (stereo unspecified)	.	.	?	.	.[9.22 µM]	.	/	/	/	/	/
CCn1c(CC2C(=O)N(C)c3ccc(Br)cc32)nc2ccccc2c1=O (stereo unspecified)	?	.	?	.	.	?	/	/	/	/	/
Cc1ccc(-n2nc3c(N4CCC(C(=O)NCCC(C)C)CC4)nnc(C)c3c2C)cc1	?	.	6.2µM	.	.	.	.	.	.	.	?
COc1cc(/C=C(\C#N)c2nc3ccc(C)cc3[nH]2)ccc1OC(C)C	.	.	.	.	.	.	/	/	/	/	/
SMILES	p53null 39C kill	S16 F2sN tox	PMP22 txn prim	OvCa metastasis	p53null 32C kill	mTORC1 inh	NLuc sat counter	NLuc Km ctr	FLuc counter	S16 F2sN tox cnf	PMP22 txn cnf	others
CCOc1ccc(-c2c(C)nn3c(C)c(C(=O)NCC(C)c4ccccc4)cnc23)cc1OCC (stereo unspecified)	.	.	17µM	.	.	.	?	?	.	.	?
CCOc1ccc(NC(=O)c2oc3ccccc3c2NC(=O)c2c(F)cccc2F)cc1	.	.	.	.	.	.	/	/	/	/	/
COc1ccc(Nc2c3c(nc4nncn24)CCC3)cc1Cl	.	.	?	.	.	.	/	/	/	/	/
COc1ccccc1Nc1c2c(nc3ccc(NC(=O)/C=C/c4cccc(OC)c4OC)cc13)CCCC2	?	25µM	11µM	.	.	4.1µM	.	.	.	?	7.7µM	PMP22 prot conf=.
CC1=Nc2cc(C(=O)NC3CCCC3)ccc2Sc2ccc(C)cc21	?	.	7.8µM	.	.	?	.	.	.	.	?
O=C(CSc1nnc(-c2ccc(Cl)cc2)o1)c1ccc([N+](=O)[O-])cc1	.	.	?	.	.	.	/	/	/	/	/
Cc1ccc(O)c(-c2n[nH]c3c2C(c2ccc(F)cc2)N(Cc2ccco2)C3=O)c1 (stereo unspecified)	?	.	20µM	?	.	.	.	?	.	.	.
